In PubChem BioAssay:
Calls of active or inactive are those of the source. Unless noted, how the calls were made is not given here.

Tests used:
[1] = compound effects on lung adenocarcinoma cell viability – A549, calcein-AM fluorescence, 48 h, basal, profiling panel (AID 1162); conditions: higher = more signal; further: test concentration not given here
[2] = compound effects on differentiated 3T3-L1 adipocyte viability – cell-based, 3T3-L1 adipocytes, calcein-AM fluorescence, 48 h, basal, profiling panel (AID 1163); conditions: 3T3-L1 adipocytes viability, higher = more signal; further: test concentration not given here
[3] = compound effects on hepatocellular carcinoma cell viability – HepG2, calcein-AM fluorescence, 48 h, basal, profiling panel (AID 1164); conditions: higher = more signal; further: test concentration not given here
[4] = compound effects on multiple myeloma cell viability – MM1S, calcein-AM fluorescence, 48 h, basal, profiling panel (AID 1165); conditions: higher = more signal; further: test concentration not given here
[5] = calcein-AM signal in unstimulated myeloma cells – cell-based, calcein-AM fluorescence, 48 h, PK04 Diversity Set, profiling panel (AID 1166); conditions: RPMI8226 myeloma viability, higher = more signal;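 further: cells grown under basal conditions without added stimulus; test concentration not given here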
[6] = JC-1 mitochondrial signal, unstimulated HepG2 cells – cell-based, JC-1 fluorescence, 24 h, 100 nL compound, profiling panel (AID 1167); conditions: HepG2 mitochondrial potential, higher = more signal; further: test concentration not given here
[7] = JC-1 mitochondrial signal, unstimulated adipocytes – cell-based, JC-1 fluorescence, 3T3-L1 adipocytes, 24 h, 100 nL compound, profiling panel (AID 1168); conditions: JC-1 mitochondrial fluorescence, higher = more signal, called active from +8 up or from −8 down; further: test concentration not given here
[8] = JC-1 mitochondrial signal, unstimulated myeloma cells – cell-based, JC-1 fluorescence, RPMI8226, 24 h, 100 nL compound, profiling panel (AID 1169); conditions: JC-1 mitochondrial potential fluorescence, higher = more signal; further: test concentration not given here
[9] = JC-1 mitochondrial signal, unstimulated MM1S myeloma – cell-based, JC-1 fluorescence, 24 h, 100 nL compound, profiling panel (AID 1170); conditions: MM1S mitochondrial potential, higher = more signal; further: test concentration not given here
[10] = resazurin metabolic signal in A549 cells – cell-based, resazurin fluorescence, 24 h, PK04 Diversity Set, profiling panel (AID 1171); conditions: A549 viability, higher = more signal, called active from +8 up or from −8 down; further: test concentration not given here
[11] = resazurin metabolic signal in HepG2 cells – cell-based, resazurin fluorescence, 24 h, PK04 Diversity Set, profiling panel (AID 1172); conditions: HepG2 viability, higher = more signal; further: test concentration not given here
[12] = budding yeast growth changes without added modifier – OD600, strain BY4716, 24 h, basal condition, primary screen (AID 1173); conditions: S. cerevisiae BY4716 growth, OD600, 24 h; higher = more signal, called active from +8 up or from −8 down
[13] = viability profiling in MM1S myeloma cells – cell-based, resazurin fluorescence, basal, 24 h, PK04 Diversity Set, profiling panel (AID 1174); conditions: higher = more signal, called active from +8 up or from −8 down; further: test concentration not given here
[14] = biological target: Dihydroorotate dehydrogenase (quinone), mitochondrial (Plasmodium falciparum (isolate 3D7)) (UniProt Q08210); experiment: inhibition of P. falciparum DHODH – biochemical, C-terminal His tag, absorbance 600 nm, primary screen (AID 1175); conditions: PfDHODH enzyme, DCIP absorbance 600 nm; higher = more signal, called active from +8 up or from −8 down;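 further: recombinant parasite enzyme with a five histidine tag at its C terminus; test concentration not given here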
[15] = inhibition of PAO1 biofilm formation – strain PAO1, LB-PBS medium, absorbance 600 nm, primary screen (AID 1176); further: test concentration not given here; conditions: P. aeruginosa PAO1 growth/biofilm, A600, 12 h; higher = more signal
[16] = growth modulation of vineyard yeast isolate – strain RM11-1a, OD600, basal, 24 h, primary screen (AID 1177);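 further: cultures grown under basal conditions with no added stressor; test concentration not given here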; conditions: S. cerevisiae RM11-1a growth, OD600, 24 h; higher = more signal, called active from +8 up or from −8 down
[17] = growth of efflux-deficient E. coli DRC39 – strain DRC39, OD650, 24 h, E. coli filamentation inducers, primary screen (AID 1178);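 further: growth measured as culture turbidity by optical density at 650 nm; test concentration not given here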; conditions: E. coli DRC39 acrAB, higher = more signal, called active from +8 up or from −8 down
[18] = growth of efflux-deficient E. coli DRC39 – strain DRC39, OD650, 48 h, E. coli filamentation inducers, primary screen (AID 1179);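 further: screen aims at cell division blockers that make cells filament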; conditions: E. coli DRC39 delta-acrAB growth, higher = more signal, called active from +8 up or from −8 down
[19] = viability profiling in RPMI8226 myeloma cells – cell-based, resazurin fluorescence, basal, 24 h, PK04 Diversity Set, profiling panel (AID 1180); conditions: higher = more signal;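 further: RPMI8826 multiple myeloma cell line at 5000 cells per well; test concentration not given here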
[20] = biological target: E3 ubiquitin-protein ligase XIAP (Homo sapiens) (UniProt P98170); experiment: small molecules binding XIAP protein – biophysical, small-molecule microarray, fluorescence 635 nm, primary screen (AID 1181); conditions: higher = more signal;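 further: score merges 667 nm emission and signal to noise over triplicate slides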
Chain of E3 ubiquitin-protein ligase XIAP (Homo sapiens) (P98170 whole entry, looked up): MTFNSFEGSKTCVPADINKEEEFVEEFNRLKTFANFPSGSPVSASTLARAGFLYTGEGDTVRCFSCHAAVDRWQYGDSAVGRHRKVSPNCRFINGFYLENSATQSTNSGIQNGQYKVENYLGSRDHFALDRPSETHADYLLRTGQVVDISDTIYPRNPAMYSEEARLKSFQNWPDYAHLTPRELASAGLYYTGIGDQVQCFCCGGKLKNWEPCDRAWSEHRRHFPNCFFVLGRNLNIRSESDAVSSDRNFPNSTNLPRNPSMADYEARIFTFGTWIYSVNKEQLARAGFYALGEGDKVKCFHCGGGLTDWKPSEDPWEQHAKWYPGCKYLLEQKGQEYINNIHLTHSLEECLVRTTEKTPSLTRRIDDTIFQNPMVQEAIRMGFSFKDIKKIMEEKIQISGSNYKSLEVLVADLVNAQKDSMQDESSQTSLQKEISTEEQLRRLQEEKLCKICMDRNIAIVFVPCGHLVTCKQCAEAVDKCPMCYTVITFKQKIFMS

Chain of Dihydroorotate dehydrogenase (quinone), mitochondrial (Plasmodium falciparum (isolate 3D7)) (Q08210 whole entry, looked up): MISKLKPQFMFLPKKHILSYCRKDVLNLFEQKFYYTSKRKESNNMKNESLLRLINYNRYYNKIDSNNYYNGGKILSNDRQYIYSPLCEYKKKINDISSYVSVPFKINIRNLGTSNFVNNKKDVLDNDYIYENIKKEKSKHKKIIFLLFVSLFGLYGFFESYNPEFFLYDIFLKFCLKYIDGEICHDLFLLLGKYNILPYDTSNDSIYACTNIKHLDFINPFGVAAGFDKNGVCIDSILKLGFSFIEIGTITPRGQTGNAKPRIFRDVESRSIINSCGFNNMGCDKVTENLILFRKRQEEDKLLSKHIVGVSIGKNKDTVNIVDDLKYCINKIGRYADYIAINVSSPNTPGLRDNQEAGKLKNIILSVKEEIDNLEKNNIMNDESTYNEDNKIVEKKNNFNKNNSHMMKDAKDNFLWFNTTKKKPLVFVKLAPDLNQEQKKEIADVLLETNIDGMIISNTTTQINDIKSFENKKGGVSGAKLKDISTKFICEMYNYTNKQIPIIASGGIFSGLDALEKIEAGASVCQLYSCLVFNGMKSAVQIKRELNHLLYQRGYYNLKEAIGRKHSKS

Structure (SMILES)	z-score [1]	z-score [2]	z-score [3]	z-score [4]	z-score [5]	z-score [6]	z-score [7]	z-score [8]	z-score [9]	z-score [10]	z-score [11]	z-score [12]	z-score [13]	composite z-score [14]	z-score [15]	z-score [16]	z-score [17]	z-score [18]	z-score [19]	composite z-score [20]
[N-]=[N+]=NCc1ccccc1C[C@]1(C(=O)N2CCOCC2)COC(c2ccc(OCCCO)cc2)=N1	0.0386	0.926	0.383	-3.46	-2.89	1.72	0.665 (inactive)	-0.843	-0.968	-0.36 (inactive)	0.0629	-2.42 (inactive)	0.117 (inactive)	0.42 (inactive)	0.715 (inactive)	1.43 (inactive)	2.56 (inactive)	1.71 (inactive)	0.698	0.18
COCC(=C=CC[C@@H](O)c1cccc(OCCO)c1)CCO	0.611	0.314	0.356	0.55	-0.0681	0.00786	0.176 (inactive)	1.15	-0.447	0.0444 (inactive)	-0.161	-0.773 (inactive)	-0.0845 (inactive)	-2.07 (inactive)	-0.59 (inactive)	-0.357 (inactive)	0.583 (inactive)	0.464 (inactive)	-0.0794	-0.241
COC(=O)c1c2oc(c1C(=O)OC)C(=O)N1CCC[C@H]1Cn1nncc1CN(Cc1ccccc1)C(=O)N[C@H](CO)CC2	-0.0989	-0.723	0.436	0.829	0.394	0.488	0.172 (inactive)	-0.136	-0.882	0.744 (inactive)	0.744	-3.62 (inactive)	-0.0795 (inactive)	0.453 (inactive)	-0.0513 (inactive)	0.738 (inactive)	0.663 (inactive)	0.836 (inactive)	0.343	-0.0832
O=C(O)[C@H]1C[C@H]2C(=O)N[C@@H](Cc3ccccc3)C(=O)N2[C@H]1c1cccc(OCCO)c1	1.11	-0.218	0.259	-3.41	-0.958	1.64	-0.169 (inactive)	-0.299	-1.18	0.75 (inactive)	1.02	-1.46 (inactive)	0.912 (inactive)	-1.98 (inactive)	-0.295 (inactive)	-0.655 (inactive)	-0.688 (inactive)	0.214 (inactive)	0.889	-0.0323
C=CCC(OC(C)=O)[C@@H]1[C@@H](N(Cc2cccc3ccccc23)C(=O)c2cccc3ccccc23)c2cc(OCCCO)ccc2N1C(=O)c1ccc2ccccc2c1 (stereo not given in full)	-0.0249	0.521	-0.184	-0.189	0.0694	2.48	-0.419 (inactive)	0.489	0.591	0.933 (inactive)	0.628	-0.775 (inactive)	0.62 (inactive)	-0.29 (inactive)	-1.44 (inactive)	-0.646 (inactive)	0.745 (inactive)	0.386 (inactive)	-0.0722	-0.179
Cc1ccc(N2C(=O)c3ccccc3[C@](C)(C(=O)NCc3ccccc3)[C@@H]2c2ccc(CO)cc2)nc1	0.868	0.483	0.197	-0.169	-1.46	0.191	-0.834 (inactive)	-0.494	1.46	-0.0526 (inactive)	-0.776	-0.878 (inactive)	1.13 (inactive)	1.07 (inactive)	0.882 (inactive)	0.741 (inactive)	0.349 (inactive)	0.329 (inactive)	0.994	-0.0326
COCC1C2CC[C@H]3C(OCc4ccc(OC)cc4)OC[C@]4(C)[C@H]3C2=C(CN4C(=O)OC(C)(C)C)[C@H](C)C1COC (stereo not given in full)	-0.226	0.335	0.919	-2.64	-4.48	5.54	-0.664 (inactive)	-0.205	-1.22	-0.0834 (inactive)	-0.819	-0.316 (inactive)	-0.79 (inactive)	-0.566 (inactive)	0.796 (inactive)	-0.688 (inactive)	-0.705 (inactive)	0.286 (inactive)	-0.723	0.441
CN(C)C(=O)[C@@]1(Cc2ccccc2)COC(c2ccc(OCCCO)cc2)=N1	0.0581	-0.538	-0.0485	-1.22	0.726	-0.455	-0.384 (inactive)	0.0953	-1.17	-0.193 (inactive)	-0.272	-3.27 (inactive)	-0.403 (inactive)	0.263 (inactive)	-0.841 (inactive)	0.536 (inactive)	0.704 (inactive)	1.19 (inactive)	0.449	0.521
CN1C(=O)C2C=CC(C(O)c3ccc(F)cc3)N(NC(=O)OC(C)(C)C)C2C1=O (stereo not given)	-0.834	-0.528	0.0643	-2.82	-0.0542	-0.8	-0.517 (inactive)	0.247	1.3	-1.18 (inactive)	-1.37	1.18 (inactive)	-0.67 (inactive)	0.929 (inactive)	0.503 (inactive)	1.09 (inactive)	-0.592 (inactive)	-0.764 (inactive)	-1.37	0.171
C=CCNC(=O)[C@H]1[C@@H]2C(=O)O[C@@H](c3ccccc3)[C@@H](c3ccccc3)N2[C@@H](c2ccc(OCCO)cc2)[C@]12C(=O)N(C(=O)OCCOC)c1ccc(C#Cc3ccc(OC)cc3)cc12	-0.394	1.44	-0.652	-0.303	-1.2	-1.22	3.09 (inactive)	-0.904	-0.529	0.0724 (inactive)	-1.14	0.583 (inactive)	0.476 (inactive)	-2.05 (inactive)	2.11 (inactive)	2.22 (inactive)	1.07 (inactive)	0.941 (inactive)	0.637	-0.0344
CCCCCCCCCCC(O)C1C=CC2C(=O)N(c3ccccc3)C(=O)C2N1Nc1ccccc1F (stereo not given)	0.059	-0.849	-0.016	-0.598	-0.105	-0.777	-0.45 (inactive)	-0.415	-0.193	0.162 (inactive)	0.0366	0.864 (inactive)	-0.361 (inactive)	0.742 (inactive)	0.819 (inactive)	0.719 (inactive)	-0.717 (inactive)	0.555 (inactive)	-0.335	0.174
CCCCCN1CC=CC23O[C@@H]4/C=C\CCC(C)OC(=O)C4[C@H]2C(=O)N(CCCCCCO)[C@@H]3C1=O (stereo not given in full)	0.29	0.644	0.822	1.6	0.656	0.589	0.785 (inactive)	-0.141	-0.459	0.944 (inactive)	1.1	-0.262 (inactive)	0.798 (inactive)	-1.35 (inactive)	0.165 (inactive)	0.422 (inactive)	1.11 (inactive)	0.848 (inactive)	1.26	-0.359
COC(=O)C(CC#Cc1ccc2c(c1)[C@]1(C(=O)N2)[C@H](C(=O)Nc2nc3ccccc3s2)[C@H]2C(=O)O[C@H](c3ccccc3)[C@H](c3ccccc3)N2[C@@H]1c1ccc(OCCO)cc1)C(=O)OC	0.686	1.18	1.64	-0.82	-1.97	-3.2	1.59 (inactive)	-1	-0.693	0.0002 (inactive)	0.885	-0.0399 (inactive)	0.973 (inactive)	-3.07 (inactive)	3.52 (inactive)	-0.367 (inactive)	0.776 (inactive)	1.42 (inactive)	-2.38	-0.0391
C=C(/C(=C/C[C@@H](OC(=O)c1ccncc1)c1cccc(OCCO)c1)c1cnc2ccccc2c1)C(C)C	0.509	1.55	0.0856	-2.52	-0.467	1.42	-0.45 (inactive)	-0.533	0.817	0.128 (inactive)	-0.118	-1.48 (inactive)	-0.59 (inactive)	-5.68 (inactive)	1.86 (inactive)	0.152 (inactive)	-0.192 (inactive)	-0.284 (inactive)	0.0866	0.227
O=C(NCC(O)CO)[C@@]1(CCS(=O)(=O)c2ccccc2)COC(c2ccc(OCCCO)cc2)=N1 (stereo not given in full)	-0.696	-0.0875	0.261	-1.29	-0.187	-0.341	-0.834 (inactive)	0.747	-0.815	1.01 (inactive)	0.114	0.452 (inactive)	-0.169 (inactive)	0.699 (inactive)	-0.043 (inactive)	1.29 (inactive)	0.243 (inactive)	-0.135 (inactive)	-0.159	-0.0332
CN(C)C(=O)[C@@]1(CCC(=O)OC(C)(C)C)N=C(c2ccc(OCCCO)cc2)O[C@H]1c1ccccc1CN=[N+]=[N-]	-0.286	-0.607	0.423	-0.124	-0.389	0.628	-0.682 (inactive)	-1.18	-0.496	1.19 (inactive)	0.891	0.481 (inactive)	-1.19 (inactive)	-0.261 (inactive)	0.317 (inactive)	-0.0065 (inactive)	0.364 (inactive)	0.98 (inactive)	0.885	-0.0272
O=c1cccc(-c2ccco2)o1	-0.69	0.474	0.219	0.0393	-0.159	-0.79	1.1 (inactive)	0.773	-0.605	-0.214 (inactive)	-0.675	-0.216 (inactive)	0.0232 (inactive)	-1.85 (inactive)	0.092 (inactive)	-0.231 (inactive)	-0.644 (inactive)	-0.338 (inactive)	-0.258	-0.179
NC(=O)[C@H]1[C@@H]2C(=O)O[C@@H](c3ccccc3)[C@@H](c3ccccc3)N2[C@@H](c2ccc(O)cc2)[C@]12C(=O)Nc1ccccc12	-0.265	-0.712	0.872	0.519	-0.544	-0.288	-0.243 (inactive)	-0.309	-0.371	-0.189 (inactive)	-0.367	-0.376 (inactive)	0.0279 (inactive)	0.0023 (inactive)	0.0332 (inactive)	0.575 (inactive)	-0.145 (inactive)	0.0129 (inactive)	0.417	-0.0559
